Screening results from PubChem.
The list is not random: actives were taken first. Their share in the collection is about 19%.
TDP1 cell CPT: DT40-hTDP1 cell growth loss with CPT; Potency, µM (titrated, usually from 46.2 µM), for inactives: top-dose activity change, negative = growth inhibition, actives largely listed as inhibitors; AID 686979; chicken DT40 Tdp1-/-;hTDP1 cells + 20 nM CPT, ATP luminescence, 48 h; actives 12% (n = 420,000); further: potency means the concentration at half of the fitted maximal effect; nearly all actives have a fitted effect of over 55% in size
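Chicken DT40 Tdp1-/- cells complemented with human TDP1, 400 cells/well, exposed to compounds plus 20 nM camptothecin for at least 48 h at 37 C; viability read as ATP content by CellTiter-Glo luminescence.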
ELG1 repair inh: blocks ELG1-dependent DNA repair in HEK293T cells; HEK293T ELG1-luciferase reporter, luminescence, 16 h; DNA damage induced by 5-fluorouridine; Potency, µM (highest dose often 46.1 µM), inactives show top-dose activity change, negative = inhibition, most hits filed as inhibitors; actives 2.3% (n = 330,000); AID 504467; further: potency means the concentration at half of the fitted maximal effect; nearly all actives have a fitted effect of over 55% in size
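DMSO vehicle served as the neutral condition. Each well held 2,000 cells given 5-fluorouridine plus compound; after 16 hr at 37 °C/5% CO2, ONE-Glo was added and luciferase measured 30 min later.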
HT1080NT lethal: kills 2HG-producing HT-1080-NT fibrosarcoma cells. HT-1080-NT fibrosarcoma viability, CellTiter-Glo ATP luminescence, 48 h. Potency, µM (doses to about 46.1 µM), inactives show at the highest dose activity, negative = less viability, usual class: cytotoxic. actives 1.6% (n = 360,000). AID 686970;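 further: NT is the 2HG producing partner of a matched IDH1 knockdown line; potency means the concentration at half of the fitted maximal effect; 0% = DMSO-treated cells and -100% = media-only wells without cells; nearly all actives have a fitted effect of over 55% in size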
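Read-out is CellTiter-Glo luminescence after 10 minutes at room temperature, following 48 hours' compound treatment of HT-1080-NT cells (750 cells/well, RPMI, 5% FBS, 37 degrees C).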
IL1B secr inh: inhibitors of inflammasome signaling (IL-1 beta secretion). activity change, % at 57.5 µM. THP-1 LPS/ATP IL-1B secretion, AlphaLISA, 16 h; active compounds read low. actives 4.7% (n = 360,000); in the data active means activity change below about -50%; inconclusive means mostly about -30% to -49%
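THP-1 cells pretreated 1 hr with compounds (up to 57.5 uM final), then stimulated with LPS (250 ng/mL final) plus ATP (1.25 mM final); secreted IL-1B measured by AlphaLISA after 16 hr, decreased signal indicating inhibition.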
DT40 TDP1 no CPT: qHTS for Inhibitors of human tyrosyl-DNA phosphodiesterase 1 (TDP1): qHTS in cells in absence of CPT. AID 686978, 2013. DT40 Tdp1-/- hTDP1 cells, no CPT, ATP luminescence, 48 h. actives 15% (n = 420,000). Potency, µM (top dose mostly 46.2 µM), without a hit: at the highest dose activity change, negative = growth inhibition, most hits filed as inhibitors; further: potency means the concentration at half of the fitted maximal effect; nearly all actives have a fitted effect of over 55% in size
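Growth of hTDP1-complemented DT40 Tdp1-knockout cells is measured by ATP luminescence after at least 48 hr compound exposure at 37 °C, with DMSO substituting for the 20 nM CPT used in the parallel screen.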
HT1080 IDH1KD tx: HT-1080 IDH1 knockdown cell toxicity (counter line); HT-1080 IDH1 knockdown viability, ATP luminescence, 48 h; Potency, µM (titrated, usually from 46.1 µM), for inactives: at the top dose activity, negative = toxicity, most hits filed as cytotoxic; actives 2% (n = 360,000);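 further: potency means the concentration at half of the fitted maximal effect; 0% = DMSO wells and -100% = cell-free medium wells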
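Luminescent ATP read-out (CellTiter-Glo, 10 min at room temperature) after 48 h compound exposure at 37 °C gave viability of IDH1-knockdown HT-1080 cells. Activity was normalised to DMSO and cell-free wells, then fitted as concentration-response curves.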
Starred values were filed as active, the others as inactive; ? = inconclusive; nt = no result given; ! = not confirmed by another sample; [ ] = remark or other dose. Unless noted, the call rests on the fitted dose curve; in most records, active means well fitted curve in the direction sought with a large enough effect; inconclusive means small, poorly fitted or top-dose-only effect, or another doubt; inactive means no such curve, though single readings can be large; an effect the other way counts as inactive or inconclusive. Unless noted, on the % scale 0 is the no-effect control and ±100 the full control effect.

SMILES | TDP1 cell CPT | ELG1 repair inh | HT1080NT lethal | IL1B secr inh | DT40 TDP1 no CPT | HT1080 IDH1KD tx
COc1ccc(C(=O)Nc2cccc(-c3ccc(N4CCOCC4)nn3)c2)cc1OC | 18µM* | ? | -14% | -14 | 9.2µM* | 2%
CCOc1ccc(/C=N/NC(=O)c2cc(-c3ccco3)nc3ccccc23)cc1 | ? | 9% | ? | -15 | 23µM* | -13%
COc1ccc(OC)c(NC(=O)Cn2ccn(-c3ccc(OC)c(OC)c3)c(=O)c2=O)c1 | -3% | nt | nt | nt | 0% | nt
CCCC(=O)Nc1cccc(-c2nc3ccccc3c(=O)o2)c1 | 39% | ? | 1% | -2 | 3% | 18%
Cc1cc(C(=O)C(C)OC(=O)c2ccc(NC(=O)CC#N)cc2)c(C)n1-c1ccccc1 (stereo unspecified) | ? | ? | ? | -56* | 18µM* | -27%
O=S1(=O)C[C@H](N2CCN(CC3CC3)CC2)[C@@H](COCc2ccccc2)N1 | ? | nt | -12% | 15 | ? | 9%
COc1cc(C(=O)N(CCc2ccccc2)C2=CC3CCC(C2)N3C)cc(OC)c1OC (stereo unspecified) | 10% | 21% | ? | 29 | -17% | 17%
CN(c1cccc(NC(=O)CN(c2ccc(F)cc2)S(C)(=O)=O)c1)S(C)(=O)=O | 1% | 2% | -2% | 1 | -1% | 11%
COc1ccc(Nc2ccncc2[N+](=O)[O-])cc1 | -23% | 5.8µM* | -11% | 9 | ? | 7%
CC(C)c1ccc(O)c(NC(=S)NC(=O)c2ccc3c(c2)OCO3)c1 | 13µM* | ? | ? | 0 | 15µM* | 15µM*
COc1cc(CN2CCNC(=O)C2CC(=O)NC2CCC2)cc(OC)c1 (stereo unspecified) | -5% | ? | 6% | 8 | 6% | 3%
CCCN1C=CC(=C2C(=O)c3ccccc3C2=O)C=C1 | 8.2µM* | ? | 5.6µM* | ? | 5.2µM* | 11µM*
COc1ccc(OCC(=O)NC2CCCc3ccccc32)cc1 (stereo unspecified) | -18% | ? | -9% | -87* | ? | -1%
COc1ccc2cc([C@H](C)CO)ccc2c1 | 13% | nt | nt | nt | -13% | nt
CCC1CN(C(=O)N2CCC(C(=O)NCc3ccco3)CC2)c2cc(C)ccc2O1 (stereo unspecified) | ? | -6% | -1% | 0 | 18µM*! | -11%
CC1(C(=O)NS(=O)(=O)C2CC2)CCCN(C(=O)Cc2ccc(F)cc2)C1 (stereo unspecified) | ? | nt | 28% | 21 | ? | 6%
Cn1cc(C(c2ccccc2)c2ccc(Cl)s2)c2ccccc21 (stereo unspecified) | -20% | nt | nt | nt | -15% | nt
Cc1cccc(C(=O)OCC(=O)NN2C(=O)NC3(CCC(C)CC3)C2=O)c1O (stereo unspecified) | 0% | ? | 13% | 3 | 1% | 11%
Cc1cccc(NC(=O)C2CC(=O)n3cnnc3S2)c1 (stereo unspecified) | 4.6µM* | -7% | -2% | -7 | 5.8µM* | 0%
CCOc1ccc(NC(=S)Nc2ccc(OCc3ccccc3)cc2)cc1 | ? | ? | 4% | -10 | -23% | 7%
Cc1ccc(S(=O)(=O)N2CCN(C(=O)Cc3c(F)cccc3Cl)CC2)cc1 | -8% | 3% | -1% | 4 | -24% | 0%
Cc1cccc2c1-c1sc(C(=O)NCc3ccc(Cl)cc3)cc1CO2 | -29% | nt | nt | nt | -17% | nt
CCCCN(C(=O)c1ccc2c(c1)OCO2)c1ccccc1 | ? | -1% | -6% | 21 | 16µM* | 0%
Cc1sc2nc(COC(=O)c3c(F)cccc3F)[nH]c(=O)c2c1C | -8% | ? | 7% | 7 | ? | 3%
O=c1[nH]c(/C=C/c2ccccc2[N+](=O)[O-])nc2ccccc12 | -11% | ? | -2% | 2 | -16% | -6%
SMILES | TDP1 cell CPT | ELG1 repair inh | HT1080NT lethal | IL1B secr inh | DT40 TDP1 no CPT | HT1080 IDH1KD tx
COc1ccc(OC)c(Nc2ncnc3c2cnn3-c2cccc(C)c2)c1 | 5.2µM* | ? | 7.1µM* | 6 | 4.6µM* | 7.1µM*
CCOc1ccccc1CNC(=O)C1Cc2cc(S(=O)(=O)N3CCCCC3)ccc2N1C(C)=O (stereo unspecified) | ? | -8% | -17% | -9 | ? | -23%
NC(=O)c1cc(NC(=O)CCNS(=O)(=O)c2cccc(C(F)(F)F)c2)cc(C(N)=O)c1 | 9% | 3% | 5% | 2 | 10% | 6%
COc1ccc2cc3c(N)nn(C(=O)Cc4c[nH]c5ccccc45)c3nc2c1 | 10µM* | 1.5µM* | ? | -98* | 4.1µM* | ?
O=C(NC(=S)N1CCN(Cc2ccc3c(c2)OCO3)CC1)c1ccc(Cl)cc1 | ? | ? | -22% | -12 | 21µM* | -22%
CN(CC1COc2ccccc2O1)C(=O)CCNS(=O)(=O)c1ccc(F)c(Cl)c1 (stereo unspecified) | -27% | nt | -4% | 12 | ? | -2%
Cc1sc2nc(COC(=O)c3ccc(N4CCCC4)c([N+](=O)[O-])c3)[nH]c(=O)c2c1C | -4% | -7% | 16% | 5 | ? | 21%
Cc1cc(-c2ccc(C)c(S(=O)(=O)NC(c3cccs3)C(C)C)c2)on1 (stereo unspecified) | 18µM* | nt | nt | nt | 18µM* | nt
